Results filed as inconclusive are left out. Values without a mark were called inactive. Calls of active or inactive are those of the source. Calls follow the shape of the dose curve; as a rule, active = well fitted activation curve with a large enough effect; inconclusive = small, poorly fitted or top-dose-only effect; inactive = no such curve, though single readings can be large or run the other way.
Assay: qHTS assay for re-activators of p53 using a Luc reporter: Hit Validation; also: nearly all actives have a fitted effect of over 75% in size; as to activation: 0% is about no effect
Details: p53-responsive luciferase reporter cells, luminescence, H1299 line expressing heat-sensitive Ala138Val p53; series mostly up to 46.1 µM; activation: at the top concentration
Outline: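 Hit confirmation with a 1:5 dilution series, at 37 deg C for 24 hrs, in H1299 cells co-expressing temperature-sensitive p53-A138V and p53-responsive luciferase. Nocodazole served as control; luminescence read after 10 min with detection reagent.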
For `O=C(Nc1ccccc1Oc1ccccc1)c1cc([N+](=O)[O-])ccc1Cl`, the “activation” value was -29.2%. With `COc1cc(/C=N/Nc2nc3ccccc3s2)ccc1OC(=O)c1ccccc1F` the Potency was 1.46 µM (active). For `COC(=O)c1ccc(-c2nc(-c3cccs3)no2)cc1`, the Potency was 0.146 µM (active). With `Cn1c(=N)n(CC(=O)c2ccc(Cl)c(Cl)c2)c2ccccc21` the Potency was 0.58 µM (active). For `C#CC(C)(CC)NC(=O)Cn1nnc(-c2ccc(S(C)(=O)=O)cc2)n1` (configuration not stated), the “activation” value was -1.56%. With `Cc1ccc(-c2nnc(N(C)C(=O)C3CCCO3)s2)cn1` (configuration not stated) the “activation” value was -1.56%. In the case of `Cc1ccc2cc3cc(C(=O)N4CCCCCC4)oc3nc2c1`, the Potency is reported as 10.3 µM (active). For `CCN1CCc2c(sc(NC(=O)c3ccc(S(=O)(=O)N4CCCC4)cc3)c2C(=O)NC)C1`, the “activation” value was 8.85%. For `OC(COc1ccc2cc(Br)ccc2c1)CN1CCCC1` (configuration not stated), the “activation” value was 39.6%. With `Cc1cc(C)c2nc(NNC(=O)c3ccc(S(=O)(=O)N4CCc5ccccc5C4)cc3)sc2c1` the “activation” value was 352%. In the case of `O=C(NC12CC3CC(CC(C3)C1)C2)c1ccc(-c2cccc(Cl)c2)o1`, the Potency is reported as 23.1 µM (active). In the case of `CCOc1ccc(OCc2cccc(C(=O)N3CCCC3)c2)cc1`, the Potency is reported as 0.517 µM (active). For `O=C(C1CCCN1S(=O)(=O)c1ccc(Cl)cc1)N1CCOCC1` (configuration not stated), the “activation” value was -4.17%. In the case of `Cc1ccc(-c2cc(-c3ccccc3Cl)[nH]n2)c(O)c1`, the Potency is reported as 14.6 µM (active). With `Cc1c(/C(O)=C2/C(=O)C(=O)N(Cc3cccnc3)C2c2cccs2)cnn1-c1ccccc1` (configuration not stated) the Potency was 8.2 µM (active). With `C=CCNC(=S)N/N=C(\C)c1ccccn1` the Potency was 6.51 µM (active). For `Cc1ccc(S(=O)(=O)NCC(=O)N2CCc3ccccc3C2)cc1`, the “activation” value was -22.4%.

Source: PubChem BioAssay AID624305 (National Center for Advancing Translational Sciences (NCATS), 2012)
Potency is read from the fitted curve at half-maximal effect.
